Source: PubChem BioAssay (NCATS)
Several values for one entry are separate records, joined by “and”; a condition that tells them apart may be missing. Equal entries are not always repeated. Unmarked numbers belong to inactive results. Results filed as inconclusive are left out. Entries that show only a call come without a potency. Activity calls are given as the source filed them. Unless noted, the call rests on the fitted dose curve; in most records, active means well fitted curve in the direction sought with a large enough effect; inconclusive means small, poorly fitted or top-dose-only effect, or another doubt; inactive means no such curve, though single readings can be large; an effect the other way counts as inactive or inconclusive.

How the values were obtained:
[1] = target: Mitogen-activated protein kinase 10 (Mus musculus) (UniProt Q61831); experiment: JNK3 AlphaScreen Assay (AID 530; active means well fitted curve in either direction with a large enough effect, not every such curve was filed as active;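 further: kinase came from lysate of stimulated human HepG2 cells; signal reports phosphorylation of biotinylated GST-cJun 1-79 at Ser73 with 10 µM ATP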)
Method in brief: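 Phosphorylation of biotinylated GST-cJun(1-79) at Ser73 is measured by AlphaScreen proximity luminescence. Enzyme is JNK3 in HepG2 lysates activated with interleukin-1beta and tumor necrosis factor alpha; ATP is 10 uM final.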

[2] = Cell Viability - Renal Proximal Tubule (AID 545);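 further: cells exposed to compound for 40 hours; nearly all actives have a fitted effect of over 40% in size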
Method in brief: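 Cytotoxicity is scored as a concentration-dependent drop in cellular ATP in primary rat renal proximal tubule cells exposed for 40 hr. AC50 derives from Hill modelling.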

[3] = Cellular Toxicity (caspase-3) Jurkat (AID 655); conditions: Jurkat caspase-3 activation, luminescence; caspase-3 activation: at 92.2 µM (top of the series), DMSO = 0%, tamoxifen = 100%;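 further: cells exposed to compound for 16 h at 37 °C before reading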
Method in brief: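 Caspase 3/7 activation is scored as increased luminescence in Jurkat cells cultured with compound for 16 hours in complete medium. AC50 values come from Hill fits of qHTS concentration-response data normalized to DMSO and 100 uM tamoxifen controls.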

[4] = Cellular Toxicity (caspase-3) Hek293 (AID 664); conditions: HEK293 caspase-3 activation, DMSO = 0%, 100 µM tamoxifen = 100%; at 92.2 µM (top of the series);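 further: cells exposed to compound for 16 h at 37 °C before readout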
Method in brief: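 Concentration-response qHTS: caspase 3/7 activation measured by luminescent aminoluciferin substrate cleavage after 16 h compound exposure of Hek 293 cells. AC50 from Hill equation, with DMSO as basal and 100 uM tamoxifen as 100%.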

[5] = Cell Viability - LYMP1-003 - Assay at 40 hr (AID 964); further: nearly all actives have a fitted effect of over 60% in size
Method in brief: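 Viability is taken as cellular ATP, read by CellTiter-Glo luminescence after 40 h of compound exposure at 37 C. Cells: human lymphoblastoid line LYMP1-003 at 2500/well; AC50 values derived by Hill-equation fitting of concentration-response data.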

[6] = Cell Viability - LYMP2-003 (AID 965);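 further: cells exposed to compounds for 24 h before reading; nearly all actives have a fitted effect of over 50% in size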
Method in brief: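 Acute cytotoxicity is scored as a concentration-dependent drop in intracellular ATP, measured by luciferase luminescence in human lymphoblastoid cells treated for 24 hours at 37 C. AC50 values derive from Hill-equation modelling.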

[7] = Cell Viability - LYMP2-009 (AID 968); further: nearly all actives have a fitted effect of over 55% in size; further: potency means the concentration at half of the fitted maximal effect
[8] = Cell Viability - LYMP2-011 (AID 969); further: nearly all actives have a fitted effect of over 60% in size; further: potency means the concentration at half of the fitted maximal effect
Method in brief: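 Cytotoxicity qHTS with ATP content as read-out: lymphoblastoid cells (2500/well) exposed to compound for 24 h at 37 C, then luciferase luminescence measured. Concentration-response data fitted with the standard Hill equation to give AC50.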

[9] = Cell Viability - LYMP2-017 (AID 972); further: nearly all actives have a fitted effect of over 55% in size; further: potency means the concentration at half of the fitted maximal effect
Method in brief: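 CellTiter-Glo luminescence (cellular ATP, 30 min RT) measured cytotoxicity after 24 hr compound treatment at 37 C. Cells were a human lymphoblastoid line, LYMP2-017, plated at 2500/well and incubated 5 hr first; concentration-response fitted with Hill equation for AC50.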

[10] = Cell Viability - LYMP2-019 (AID 973); further: nearly all actives have a fitted effect of over 55% in size; further: potency means the concentration at half of the fitted maximal effect
Method in brief: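 AC50 values come from Hill-equation fits of luminescent intracellular ATP (CellTiter-Glo, 30 min, room temperature) following 24 h compound exposure at 37 C. Cells: LYMP2-019 lymphoblastoid line, 2500 per well, in complete culture medium.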

[11] = Cell Viability - LYMP2-021 (AID 974); further: nearly all actives have a fitted effect of over 55% in size; further: potency means the concentration at half of the fitted maximal effect
Method in brief: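 AC50 values come from Hill-equation fits to CellTiter-Glo luminescence (ATP content), read after 24 hour compound exposure at 37 C of 2500 LYMP2-021 lymphoblastoid cells/well; tetraoctylammonium bromide as positive control.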

[12] = Cell Viability - LYMP2-002 (AID 977)
Method in brief: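 In this qHTS viability screen, 2500 human lymphoblastoid cells per well receive compound for 24 hr at 37 C, and luciferase-based ATP luminescence gives the viability signal. Tetraoctylammonium bromide serves as positive control.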

[13] = Cell Viability - LYMP2-010 (AID 981); further: nearly all actives have a fitted effect of over 55% in size; further: potency means the concentration at half of the fitted maximal effect
Method in brief: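 CellTiter-Glo ATP luminescence measured cytotoxicity after 24 h compound exposure at 37 C. LYMP2-010 cells were seeded at 2500/well, with tetraoctylammonium bromide as control; concentration-response curves gave AC50 values by the Hill equation.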

[14] = Cell Viability - LYMP2-020 (AID 986); further: nearly all actives have a fitted effect of over 55% in size
Method in brief: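 Cytotoxicity in qHTS format: luminescent ATP readout from CellTiter-Glo after 24 h compound exposure at 37 C in complete medium. LYMP2-020 lymphoblastoid cells were seeded at 2500/well; concentration-response data fitted to the Hill equation for AC50.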

[15] = Cell Viability - LYMP2-022 (AID 987); further: nearly all actives have a fitted effect of over 55% in size; further: potency means the concentration at half of the fitted maximal effect
Method in brief: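 Cytotoxicity read as decreased cellular ATP (CellTiter-Glo luminescence, 30 min room temperature) after 24 hours compound exposure of 2500 lymphoblastoid LYMP2-022 cells/well at 37 C. Concentration-response data fitted with standard Hill equation for AC50.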

[16] = target: Voltage-gated inwardly rectifying potassium channel KCNH2 (Homo sapiens) (UniProt Q12809); experiment: qHTS Assay for Small Molecule Inhibitors of the Human hERG Channel Activity (AID 588834);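 further: lower thallium flux fluorescence means stronger hERG block; nearly all actives have a fitted effect of over 50% in size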; further: potency means the concentration at half of the fitted maximal effect
Method in brief: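 Cells were infected with hERG-BacMam virus for 4 hrs at room temperature, grown overnight, then seeded at 2000/well. After dye loading and roughly 10 min compound treatment, thallium influx was triggered and fluorescence recorded.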

[17] = qHTS assay for small molecule activators of the nuclear factor-kappa B (NF-kB) signaling pathway (AID 651749; active means well fitted activation curve with a large enough effect in the signal ratio; the % refers to the signal ratio); conditions: NF-kB-bla ME-180 cells, beta-lactamase FRET ratio, 16 h; stronger effect = higher value
Method in brief: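 Human ME-180 cervical cells with an NF-kB-bla construct; compounds added via 23 nL pin transfer, DMSO as vehicle; incubation 16 hr. Reporter activity measured by FRET disruption.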

[18] = qHTS assay for small molecule activators of the human pregnane X receptor (PXR) signaling pathway (AID 720659; call rule not given here)
[19] = Cell Viability - LYMP2-006 (AID 978); further: nearly all actives have a fitted effect of over 60% in size; further: potency means the concentration at half of the fitted maximal effect
Method in brief: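 Concentration-dependent loss of intracellular ATP in a human lymphoblastoid line after 24 hr treatment at 37 C was measured by CellTiter-Glo luminescence, with AC50 values obtained from standard Hill-equation modelling.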

[20] = Cell Viability - LYMP2-014 (AID 983); further: nearly all actives have a fitted effect of over 50% in size
Method in brief: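 Intracellular ATP loss, read by luciferase luminescence, measures acute cytotoxicity after 24 h compound exposure of lymphoblastoid LYMP2-014 cells (2500/well, 37 C). Concentration-response data fitted to the Hill equation for AC50.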

Sequence of Voltage-gated inwardly rectifying potassium channel KCNH2 (Homo sapiens) (Q12809 whole entry, looked up): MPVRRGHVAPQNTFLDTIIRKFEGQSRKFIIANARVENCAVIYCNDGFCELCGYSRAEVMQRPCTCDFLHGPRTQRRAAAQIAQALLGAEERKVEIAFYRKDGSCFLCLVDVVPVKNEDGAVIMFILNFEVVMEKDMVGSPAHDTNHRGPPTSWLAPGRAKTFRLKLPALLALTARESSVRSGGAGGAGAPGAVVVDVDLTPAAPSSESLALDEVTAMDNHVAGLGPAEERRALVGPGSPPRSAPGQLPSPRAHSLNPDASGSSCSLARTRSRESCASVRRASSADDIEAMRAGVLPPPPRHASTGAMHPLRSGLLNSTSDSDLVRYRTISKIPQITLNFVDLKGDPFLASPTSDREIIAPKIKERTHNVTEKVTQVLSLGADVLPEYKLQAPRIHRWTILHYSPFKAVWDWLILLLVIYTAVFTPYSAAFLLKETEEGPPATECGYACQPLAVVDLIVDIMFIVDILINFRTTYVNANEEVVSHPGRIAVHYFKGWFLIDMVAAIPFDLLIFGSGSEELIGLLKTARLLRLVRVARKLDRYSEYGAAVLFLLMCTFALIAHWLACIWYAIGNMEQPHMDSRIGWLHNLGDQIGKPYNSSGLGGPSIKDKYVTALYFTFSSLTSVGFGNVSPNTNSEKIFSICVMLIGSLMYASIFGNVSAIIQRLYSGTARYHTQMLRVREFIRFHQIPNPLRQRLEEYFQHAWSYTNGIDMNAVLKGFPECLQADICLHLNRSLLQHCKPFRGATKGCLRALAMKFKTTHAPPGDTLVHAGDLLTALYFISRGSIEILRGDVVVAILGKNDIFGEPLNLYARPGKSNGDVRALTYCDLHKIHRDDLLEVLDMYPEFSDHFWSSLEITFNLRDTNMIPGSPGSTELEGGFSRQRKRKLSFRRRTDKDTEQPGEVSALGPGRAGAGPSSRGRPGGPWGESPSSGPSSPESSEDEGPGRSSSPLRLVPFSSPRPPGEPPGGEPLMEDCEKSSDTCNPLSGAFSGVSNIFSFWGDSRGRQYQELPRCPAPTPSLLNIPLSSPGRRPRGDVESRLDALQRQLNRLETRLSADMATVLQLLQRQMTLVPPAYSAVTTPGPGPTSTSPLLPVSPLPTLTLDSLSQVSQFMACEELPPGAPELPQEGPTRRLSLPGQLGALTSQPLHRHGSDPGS

| Compound | Potency [1] | outcome [2] | caspase-3 activation [3] [%] | caspase-3 activation [4] [%] | Potency [5] | Potency [6] | Potency [7] | Potency [8] | Potency [9] | Potency [10] | Potency [11] | Potency [12] | Potency [13] | Potency [14] | Potency [15] | Potency [16] | activation [17] | outcome [18] | Potency [19] | Potency [20] |
| --- | --- | --- | --- | --- | --- | --- | --- | --- | --- | --- | --- | --- | --- | --- | --- | --- | --- | --- | --- | --- |
| ClCCCCl | inactive | inactive | 2.19 | -1.63 | inactive | inactive | inactive | inactive | inactive | inactive | inactive | inactive | inactive | inactive | inactive | inactive | 0.207% | inactive |  |  |
| CCCCOC(=O)c1ccccc1N | inactive | inactive | 1.19 | 0.422 |  | inactive | inactive | inactive | inactive | inactive | inactive | inactive |  | inactive | inactive | inactive | -0.998% | inactive | inactive | inactive |
| Nc1ccc(Oc2ccc(N)cc2)cc1 | inactive | inactive | 3.63 | -2.14 | inactive |  |  | inactive | inactive | inactive | inactive | inactive | inactive | inactive | inactive | inactive | 0.532% and -1.89% | inactive | inactive | inactive |
| CC(C)(Cl)[N+](=O)[O-] | inactive | inactive | 0.332 | -0.194 | inactive | inactive |  | inactive | inactive |  | inactive | inactive | inactive | inactive |  | inactive | -0.598% | inactive |  | inactive |
| CC(C#N)CCC#N (stereo unspecified) | inactive | inactive | 0.213 |  | inactive |  | inactive |  | inactive |  | inactive | inactive | inactive | inactive | inactive |  | 0.705% | inactive | inactive | inactive |
| CNC(=O)O/N=C/C(C)(C)S(C)=O (stereo unspecified) | inactive | inactive | 0.627 | -2.67 | inactive | inactive | inactive | inactive | inactive | inactive |  | inactive | inactive | inactive | inactive | inactive | -0.721% and -0.0233% | inactive | inactive | inactive |
| COC(=O)Nc1nc2ccccc2[nH]1 | inactive |  |  | -4.59 |  | inactive | inactive |  | inactive | inactive | inactive | inactive | inactive | inactive |  |  |  |  | inactive | inactive |
| CC(C)(C)OOC(=O)c1ccccc1 | inactive | inactive | 6.04 | -1.73 | inactive |  |  | inactive | inactive | inactive |  | inactive |  |  | inactive | inactive | 0.502% and 3.48% | inactive |  |  |
| Clc1ccc(C(Cl)(Cl)Cl)cc1Cl | inactive | inactive | 0.663 | 1.11 |  | inactive | inactive | inactive | inactive |  | inactive |  | inactive | inactive | inactive | 11.2 µM (active) | -1.35% | inactive | inactive | inactive |
| O=C(O)CBr |  | inactive | 2.79 | 2.72 | inactive | inactive | inactive |  | inactive |  | inactive | inactive | inactive | inactive | inactive |  | -0.961% | inactive | inactive | inactive |
| Nc1cc(Cl)ccc1O | inactive | inactive | 15.3 | 4.86 |  | inactive |  | inactive | inactive | inactive | inactive |  |  |  |  | inactive | -0.288% |  | inactive | inactive |
| CC(C)OS(C)(=O)=O | inactive | inactive | 1.6 | -0.589 |  |  | inactive | inactive |  | inactive | inactive | inactive | inactive | inactive | inactive |  |  | inactive | inactive | inactive |
| O=[N+]([O-])/C=C/c1ccccc1 |  |  |  | -2.17 | inactive |  | 50.1 µM (active) | 50.1 µM (active) | 50.1 µM (active) | 39.8 µM (active) | 39.8 µM (active) |  | 50.1 µM (active) |  | 39.8 µM (active) | inactive | -0.835% |  | 39.8 µM (active) |  |
| Oc1cccc(Cl)c1Cl | inactive | inactive | 0.319 | 0.0996 | inactive | inactive | inactive | inactive | inactive | inactive | inactive | inactive | inactive | inactive | inactive |  |  | inactive | inactive |  |
| CCCCCOC(=O)c1ccccc1C(=O)OCCCCC |  | inactive |  | 3.92 | inactive | inactive |  | inactive | inactive | inactive | inactive | inactive | inactive | inactive | inactive |  | 1.01% and -1.21% | inactive | inactive | inactive |
| O=[N+]([O-])c1cc(Cl)c(Cl)c(Cl)c1 | inactive | inactive |  | 2.74 | inactive | inactive | inactive |  |  | inactive | inactive | inactive | inactive | inactive | inactive |  | -1.89% | inactive | inactive | inactive |
